Source: PubChem (National Center for Advancing Translational Sciences (NCATS))
Sm TGR block: inhibitors of Schistosoma mansoni thioredoxin glutathione reductase. Q962Y6. purified TGR, DTNB reduction, TNB absorbance 405 nm. Potency, µM (highest dose often 114 µM), hits mostly inhibitors. 360,000 tested, 3% active. AID 485364; further: nearly all actives have a fitted effect of over 60% in size
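TGR 20 nM + NADPH 100 uM (dispensed conc.), cpd preinc 15 min RT; start with NADPH (500 uM addition) then DTNB (15 mM addition). Kinetic TNB absorbance, 405 nm filter. Four-parameter Hill fit across titration.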
HCMV antiviral: human cytomegalovirus inhibition; HFF cells, HCMV-luciferase reporter, 72 h; hits give low values; activity change, negative = inhibition, % at 57.5 µM; AID 1259415; 410,000 tested, 4.5% active; in the data active means activity change below about -60%; inconclusive means no clear call, values can overlap the other calls; inactive means above about -39%
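Two compound doses tested in HFFs infected with HCMV-luciferase, MOI 1 PFU/cell, 72 h at 37C. Lysate luminescence read with OneGlo; data normalized against buffer-only and 10uM Salinomycin inhibitor controls.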
HCV inh: HCV inhibition. 340,000 tested, 3.4% active. Potency, µM (top dose mostly 41.8 µM), hits mostly inhibitors. Huh7.5.1 HCVcc-Cre infection, luciferase reporter, 44 h
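Luciferase read-out (15 sec integration) after a 15 min room-temperature substrate step quantifies HCVcc-Cre infection. Cells, 1,000 per well, had compound added 4 h post-plating, then virus at ~0.5 moi, and were cultured 44 h.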
Vaccinia Venus: vaccinia inhibition (Venus reporter). Potency, µM (titrated, usually from 36.5 µM), most hits filed as inhibitors. AID 720580. Vaccinia virus Venus reporter expression, fluorescence. 330,000 tested, 0.46% active; calls by dose curve; tested in A549 cells; further: nearly all actives have a fitted effect of over 30% in size
FMDV inh: antivirals against foot and mouth disease virus | FMDV antiviral cell-based qHTS | 410,000 tested, 1.2% active | Potency, µM (doses to about 57.9 µM), usual class: inhibitors; calls by dose curve; tested in HEK293T cells; further: read-out not given here; nearly all actives have a fitted effect of over 45% in size
VACV mCherry inh: vaccinia inhibition (mCherry reporter). Potency, µM (highest dose often 36.5 µM), most hits filed as inhibitors. 310,000 tested, 0.63% active. Vaccinia virus mCherry reporter infection, fluorescence; calls by dose curve; tested in A549 cells; further: nearly all actives have a fitted effect of over 35% in size
Each line names hits and unclear results; the compound was inactive in the other large screens. This is a sample that favours compounds with a hit; in the whole collection about 9.3% have one here. Unless noted, the call rests on the fitted dose curve; in most records, active means well fitted curve in the direction sought with a large enough effect; inconclusive means small, poorly fitted or top-dose-only effect, or another doubt; inactive means no such curve, though single readings can be large; an effect the other way counts as inactive or inconclusive.

O=C(NCc1ccccc1CN1CCCC1)c1cc2cc(Cl)ccc2o1	HCV inh 10µM (no result: Vaccinia Venus, VACV mCherry inh)
FC(F)(F)COc1nc(N2CCOCC2)nc(N(c2ccccc2)c2ccccc2)n1	HCMV antiviral -86.3, HCV inh inconclusive, Vaccinia Venus inconclusive, FMDV inh inconclusive, VACV mCherry inh inconclusive
CC(C)[C@H](NC(=O)N1c2ccccc2NC(=O)[C@@H]1C(C)C)C(=O)N[C@@H](Cc1ccccc1)C(=O)O	none
NC(=S)N/N=C1\CC(n2nnnc2-c2ccccc2)C2COC1O2 (stereo unspecified)	Sm TGR block inconclusive, HCMV antiviral -68 (no result: Vaccinia Venus, VACV mCherry inh)
CCN(C(=O)CN1C(=O)COc2ccc(S(=O)(=O)N3CCCCCC3)cc21)c1cccc(C)c1	HCMV antiviral -63, HCV inh inconclusive
Cc1ccccc1Oc1nc2c(C)cccn2c(=O)c1/C=C(\C#N)C(=O)Nc1c(C)n(C)n(-c2ccccc2)c1=O	FMDV inh 32µM
COC(=O)c1ccc(-c2nc(O)c(C)s2)cc1	HCMV antiviral -65 (no result: Sm TGR block)
COc1ccc(Cn2nnnc2C(c2ccccc2Cl)N2CCN(C)CC2)cc1 (stereo unspecified)	HCMV antiviral -63 (no result: VACV mCherry inh)
Cc1cc(OC(=O)c2ccc(S(=O)(=O)N(C)C)cc2)cc(=O)o1	Vaccinia Venus inconclusive
COc1ccc(N2CCN(c3ncnc4scc(-c5ccc(C)cc5)c34)CC2)cc1	HCMV antiviral -64, HCV inh inconclusive, FMDV inh inconclusive
Cc1ccc(CN2CC(C(=O)Nc3cccc(C)n3)CC2=O)cc1 (stereo unspecified)	none
CC1Oc2cc3oc4c(O)c(O)ccc4c(=O)c3c(O)c2C1(C)C (stereo unspecified)	Vaccinia Venus inconclusive (no result: Sm TGR block, HCMV antiviral)
Cc1ccc(Nc2c3c(nc4nncn24)CCC3)cc1	Sm TGR block inconclusive (no result: HCV inh)
Cc1ccc(-c2nc3ccccc3n2C)o1	Sm TGR block 16µM (no result: Vaccinia Venus, VACV mCherry inh)
Cc1ccc(-n2c(C)cc(C(=O)COc3c(CO)cc(F)cc3CO)c2C)cc1C	HCMV antiviral -92, HCV inh inconclusive, FMDV inh inconclusive
COc1ccc(/C=C/C(=O)Nc2ccc3nc(N4CCCCC4)cc(C)c3c2)cc1OC	FMDV inh inconclusive (no result: HCV inh)
COc1ccc(NC(=S)N2CCN(S(=O)(=O)c3ccc(C)cc3)CC2)cc1	HCMV antiviral -61
c1cc2c(cc1-c1cnc3n1CCC3)OCCO2	HCMV antiviral inconclusive, HCV inh 10µM, Vaccinia Venus inconclusive, VACV mCherry inh inconclusive (no result: FMDV inh)
Cc1ccc(S(=O)(=O)N(C)C)cc1-n1c(SCC(=O)Nc2ccc(F)cc2)nc2ccccc2c1=O	Sm TGR block inconclusive, HCV inh inconclusive (no result: Vaccinia Venus, VACV mCherry inh)
CCN(CC)CCCn1c2c(c(SCC(=O)N3CCCc4ccccc43)nc1=O)CCC2	HCMV antiviral inconclusive
c1ccc(-c2nc3nc4ccccc4nc3n2Cc2ccco2)cc1	Sm TGR block 10µM
Nc1ccc(Oc2ncccn2)cc1	Sm TGR block 35µM (no result: Vaccinia Venus, VACV mCherry inh)
NC(=O)CC(NC(=O)c1ccc(Br)cc1)c1ccc(NCc2ccc(F)c(F)c2)c([N+](=O)[O-])c1 (stereo unspecified)	none
S=c1nc(-c2ccccc2)n(Cc2ccco2)c2c1CCCC2	Sm TGR block 35µM (no result: HCMV antiviral, HCV inh, Vaccinia Venus, FMDV inh, VACV mCherry inh)
CCOc1cc(/C=N/Nc2cc(C)nc(-n3nc(C)cc3C)n2)ccc1O	HCMV antiviral -77.7, HCV inh inconclusive, FMDV inh inconclusive (no result: Vaccinia Venus, VACV mCherry inh)
CN1CCN(CCc2nc3cc(NC(=O)COc4ccccc4)ccc3n2C)CC1	none (no result: Vaccinia Venus, VACV mCherry inh)
COC(=O)c1ccccc1NC(=O)c1cc2c(s1)-c1ccccc1OC2	none (no result: HCV inh)
CC(OC(=O)c1cccs1)C(=O)NCC1CCCO1 (stereo unspecified)	none (no result: Vaccinia Venus, VACV mCherry inh)
CCCN(C(=O)c1cc(S(=O)(=O)N2CCCCC2)ccc1Cl)C1CCS(=O)(=O)C1 (stereo unspecified)	none (no result: Vaccinia Venus, VACV mCherry inh)
COc1ccc(CNC(=O)C(=O)NCC(c2cccnc2)N2CCN(c3ccccc3F)CC2)cc1 (stereo unspecified)	HCMV antiviral -70, Vaccinia Venus inconclusive, VACV mCherry inh inconclusive (no result: HCV inh)
CCN1CCN(c2ccc(S(=O)(=O)N3CCCCC3)cc2NC(=O)/C=C/c2ccc([N+](=O)[O-])cc2)CC1	HCV inh inconclusive, FMDV inh inconclusive, VACV mCherry inh inconclusive
CC(NC(=O)COc1ccccc1-c1ccccc1)c1ccccc1 (stereo unspecified)	HCMV antiviral -69.1, FMDV inh inconclusive
Cc1cc(S(=O)(=O)N2CCN(c3ccccc3F)CC2)ccc1-n1cnnn1	HCMV antiviral -77, HCV inh inconclusive, FMDV inh inconclusive
Cc1sc2nc(CN3CCC(C)CC3)nc(Cl)c2c1C	HCV inh inconclusive (no result: Vaccinia Venus, FMDV inh, VACV mCherry inh)
FCCCOc1ccc(-c2nccc(-c3ccccn3)n2)cc1	none (no result: Vaccinia Venus, VACV mCherry inh)
Nc1nnnn1/N=C/c1cc(Cl)cc(Cl)c1O	none
O=C1N=c2ccccc2=C1c1c(O)n(-c2cccc(F)c2)[nH]c1=O	Sm TGR block 22µM, FMDV inh inconclusive
CCC1CN(C(=O)N2CCC(C(=O)N3CCN(c4cc(C)ccc4C)CC3)CC2)c2ccccc2O1 (stereo unspecified)	HCMV antiviral inconclusive, Vaccinia Venus inconclusive, FMDV inh 18µM, VACV mCherry inh inconclusive (no result: HCV inh)
COc1cc(C(=O)NCC2(N3CCCCC3)CCCCC2)ccc1OCC(=O)N1CCOCC1	none (no result: Vaccinia Venus, VACV mCherry inh)
Cc1ccc(CN2CCC(CNC(=O)c3cc4ccc5cccnc5c4[nH]3)CC2)cc1	HCMV antiviral -106, Vaccinia Venus inconclusive, VACV mCherry inh inconclusive (no result: HCV inh)
Cc1ccc(CNC(=O)C2CC(c3cc(C(F)(F)F)cc(C(F)(F)F)c3)=NO2)o1 (stereo unspecified)	Sm TGR block 18µM
Cc1cc(C)cc(NC(=O)c2ccc(Cn3nc(C)c(Cl)c3C)o2)c1	Sm TGR block inconclusive, HCV inh inconclusive, FMDV inh inconclusive
COc1ccc(C(=O)CSc2nnc(-c3cc4ccccc4cc3O)n2Cc2ccco2)cc1	Sm TGR block inconclusive, HCV inh 11.2µM, FMDV inh inconclusive
Fc1ccc(/C=N/Nc2ncnc3nc[nH]c23)cc1F	VACV mCherry inh inconclusive
CCCc1nn2c(=O)c(C(c3ccc(C)cc3)c3c(O)nc4sc(CCC)nn4c3=O)c(O)nc2s1	Sm TGR block inconclusive
Fc1ccc(NC(=S)Nc2ccc(Cl)cc2)cc1	Sm TGR block inconclusive, HCMV antiviral -78
Cc1oc(-c2ccc(Cl)cc2)nc1CN1CCCN(C(=O)c2ccco2)CC1	HCV inh inconclusive, FMDV inh inconclusive
Cc1ccc(SC(C)C(=O)O/N=C(\N)c2ccncc2)cc1 (stereo unspecified)	Sm TGR block 40µM, HCV inh inconclusive, FMDV inh inconclusive (no result: Vaccinia Venus, VACV mCherry inh)
COc1cccc(NC(=S)NCc2ccccc2)c1	none (no result: Vaccinia Venus, VACV mCherry inh)
C#C[C@]1(O)CC[C@H]2[C@@H]3CCC4=Cc5nc6nc7ccccc7n6cc5C[C@]4(C)[C@H]3CC[C@@]21C	Sm TGR block inconclusive, HCV inh inconclusive, FMDV inh 14µM
COc1ccccc1N1CCN(CCCN2C(=O)C3CCCN3C2=O)CC1 (stereo unspecified)	none (no result: Sm TGR block, Vaccinia Venus, VACV mCherry inh)
Nc1ccn([C@@H]2O[C@H](CO)[C@@H](O)C2O)c(=O)n1 (stereo partly specified)	HCMV antiviral -97, HCV inh inconclusive, VACV mCherry inh 0.45µM
